Experimental data published in PubChem BioAssay (NCI).
About 79,000 compounds went through this panel and 15% of them were active in at least one assay; those are over-represented in the sample as a whole. Active and inactive are the calls of the source. No stated cut-off is given here; in the data, active means growth inhibition above about 70%; inactive means the rest.

experiment: NCI Yeast Anticancer Drug Screen. Data for the bub3 strain (AID 167); settings: S. cerevisiae bub3 mutant strain, stronger effect = higher value; at 50.0 µM unless noted
Procedure, shortened: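 Whole-cell yeast assay. The mutant strain was incubated with compounds, and growth inhibition was determined by comparison with vehicle-treated cells.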

Row | SMILES | growth inhibition
1 | CC1(C)N=C(N)N=C(N)N1c1ccc(N)cc1 | -21.4% (inactive)
2 | O=C(CC(=O)Nc1ccccc1Cl)NNC(c1cc(N=Nc2ccc(Br)cc2)ccc1O)P(O)O (stereo not drawn) | -8.25% (inactive)
3 | COc1cc(C(=O)N2CCOC23CCN(Cc2ccccc2)CC3)cc(OC)c1OC | -6.9% (inactive)
4 | Cc1c(CCCl)c(N=P(c2ccccc2)(c2ccccc2)c2ccccc2)n2c(nc3ccccc32)c1C#N | -5.05% (inactive)
5 | CC(=O)OC1CCC(C(C)(C)C)CC1 (stereo not drawn) | -28.2% (inactive)
6 | O=C1Nc2cc(Br)ccc2C1=O | 10.4% (inactive)
7 | N#C/C(=C/NC(N)=S)C(N)=O | -27.1% (inactive)
8 | C=Nc1ccc(Nc2ccccc2)cc1 | -1.6% (inactive)
9 | O=C(N/N=C/c1ccc2c(c1)OCO2)c1ccccc1 | 1.8% (inactive)
10 | CCCCCCCCC(=O)NCO | -25.6% (inactive)
11 | Cc1cc(S(=O)(=O)Nc2nc(N)nc(N3N=CCC3C)n2)c(SCC(=O)O)cc1Cl (stereo not drawn) | -1.55% (inactive)
12 | CC1=C(C(=O)Nc2cc(=O)n(C)c(=O)n2C)C(c2ccco2)C(C(=O)Nc2cc(=O)n(C)c(=O)n2C)=C(C)N1 | -4.6% (inactive)
13 | COc1ccc(/C=N/N2CN(C(C)C(=O)O)B(NCCC(C)C)N=C2N)cc1OC (stereo not drawn) | 29.2% (inactive)
14 | CCN(CCO)c1cccc(C)c1 | -17.4% (inactive)
15 | Nc1nc2ncc(COc3ccc(C(=O)O)cc3)nc2c(=O)[nH]1 | 53.2% (inactive)
16 | N#Cc1ccc(CC(=O)c2ccccc2)cc1 | -0.75% (inactive)
17 | O=[N+]([O-])c1cccnc1S(=O)(=O)c1ccccc1 | 6.2% (inactive)
18 | CC(=O)Nc1cc(Cl)ccc1[N+](=O)[O-] | 17.4% (inactive)
19 | Cc1ccc(NC(=O)C2CCCCC2)cc1 | -6.25% (inactive)
20 | CN1C=C(C(N)=O)Cc2ccsc21 | -17.1% (inactive)

Row | SMILES | growth inhibition
21 | C=C1CC2C=CC1C2 (stereo not drawn) | -15.8% (inactive)
22 | CC(=O)OCC1C2C=CC(C2)C1COC(C)=O (stereo not drawn) | -2.9% (inactive)
23 | COCc1ccccc1-n1nccc1S(C)=O (stereo not drawn) | 3.25% (inactive)
24 | COc1cc2c(cc1OC)C(Cl)C(c1ccc(Br)cc1)=C2Cl (stereo not drawn) | 55.4% (inactive)
25 | C/C(=N/NC(N)=S)c1ccc([N+](=O)[O-])cc1 | -12.4% (inactive)
26 | Cc1ncc(CN=Cc2ccc(Cl)cc2)c(N)n1 | 8.9% (inactive)
27 | CCCc1ccc(C)c(Br)c1 | 1.3% (inactive)
28 | CSc1ccc(NC(=O)Nc2cc(C)ccc2N=Nc2ccc(C)cc2)cc1 | -4.75% (inactive)
29 | CC(=O)Oc1cc(OC(C)=O)c2c(OC(C)=O)c3c(OC(C)=O)cc(C)cc3cc2c1 | 9.3% (inactive)
30 | CCCNC(=O)Cn1c(-c2ccccc2)cc2ccccc21 | 27.9% (inactive)
31 | CCCCCCCCCCCCC(=O)N1CCOCC1 | 99.6% (active)
32 | NCCCCCCCCCCN | -35.7% (inactive)
33 | CCCN(CCC)C(=O)c1ccccc1C | 18.4% (inactive)
34 | O=C(c1ccccc1)C(Oc1ccccc1)c1ccccc1 (stereo not drawn) | 6.9% (inactive)
35 | Cc1nc2cccc3ccc4c5ccccc5cc1c4c32 | 21.6% (inactive)
36 | Cc1ccccc1NS(=O)(=O)N1CCCCC1 | 22.1% (inactive)
37 | CC(=O)OCCc1cc2ccccc2oc1=O | 12.2% (inactive)
38 | CC(=O)COC(=O)c1ccccc1 | 10.2% (inactive)
39 | O=C(O)c1cc([N+](=O)[O-])c(O)c2ccccc12 | -16.1% (inactive)

experiment: NCI Yeast Anticancer Drug Screen. Data for the mlh1 rad18 strain (AID 175); settings: S. cerevisiae mlh1 rad18 strain growth inhibition, stronger effect = higher value; at 50.0 µM unless noted
Procedure, shortened: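 Vehicle-treated cultures served as the reference for growth inhibition in a yeast strain carrying DNA damage repair alterations exposed to each compound.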

Row | SMILES | growth inhibition
40 | CC1(C)N=C(N)N=C(N)N1c1ccc(N)cc1 | 7.8% (inactive)
41 | O=C(CC(=O)Nc1ccccc1Cl)NNC(c1cc(N=Nc2ccc(Br)cc2)ccc1O)P(O)O (stereo not drawn) | -2.35% (inactive)
42 | COc1cc(C(=O)N2CCOC23CCN(Cc2ccccc2)CC3)cc(OC)c1OC | 2.7% (inactive)
43 | Cc1c(CCCl)c(N=P(c2ccccc2)(c2ccccc2)c2ccccc2)n2c(nc3ccccc32)c1C#N | 18.6% (inactive)
44 | CC(=O)OC1CCC(C(C)(C)C)CC1 (stereo not drawn) | -15.8% (inactive)
45 | O=C1Nc2cc(Br)ccc2C1=O | 15.2% (inactive)
46 | N#C/C(=C/NC(N)=S)C(N)=O | 20.7% (inactive)
47 | C=Nc1ccc(Nc2ccccc2)cc1 | 3.3% (inactive)
48 | O=C(N/N=C/c1ccc2c(c1)OCO2)c1ccccc1 | 22.4% (inactive)
49 | CCCCCCCCC(=O)NCO | -24.1% (inactive)
50 | Cc1cc(S(=O)(=O)Nc2nc(N)nc(N3N=CCC3C)n2)c(SCC(=O)O)cc1Cl (stereo not drawn) | 2.1% (inactive)
51 | CC1=C(C(=O)Nc2cc(=O)n(C)c(=O)n2C)C(c2ccco2)C(C(=O)Nc2cc(=O)n(C)c(=O)n2C)=C(C)N1 | -0.4% (inactive)
52 | COc1ccc(/C=N/N2CN(C(C)C(=O)O)B(NCCC(C)C)N=C2N)cc1OC (stereo not drawn) | -4.1% (inactive)
53 | CCN(CCO)c1cccc(C)c1 | -7.2% (inactive)
54 | Nc1nc2ncc(COc3ccc(C(=O)O)cc3)nc2c(=O)[nH]1 | 13.6% (inactive)
55 | N#Cc1ccc(CC(=O)c2ccccc2)cc1 | 3.15% (inactive)
56 | O=[N+]([O-])c1cccnc1S(=O)(=O)c1ccccc1 | -0.15% (inactive)
57 | CC(=O)Nc1cc(Cl)ccc1[N+](=O)[O-] | 5.95% (inactive)
58 | Cc1ccc(NC(=O)C2CCCCC2)cc1 | -1.6% (inactive)
59 | CN1C=C(C(N)=O)Cc2ccsc21 | -18.5% (inactive)

Row | SMILES | growth inhibition
60 | C=C1CC2C=CC1C2 (stereo not drawn) | 2.85% (inactive)
61 | CC(=O)OCC1C2C=CC(C2)C1COC(C)=O (stereo not drawn) | 2.1% (inactive)
62 | COCc1ccccc1-n1nccc1S(C)=O (stereo not drawn) | -2.6% (inactive)
63 | COc1cc2c(cc1OC)C(Cl)C(c1ccc(Br)cc1)=C2Cl (stereo not drawn) | 32.8% (inactive)
64 | C/C(=N/NC(N)=S)c1ccc([N+](=O)[O-])cc1 | -2.3% (inactive)
65 | Cc1ncc(CN=Cc2ccc(Cl)cc2)c(N)n1 | 13.2% (inactive)
66 | CCCc1ccc(C)c(Br)c1 | 3.3% (inactive)
67 | CSc1ccc(NC(=O)Nc2cc(C)ccc2N=Nc2ccc(C)cc2)cc1 | 17.5% (inactive)
68 | CC(=O)Oc1cc(OC(C)=O)c2c(OC(C)=O)c3c(OC(C)=O)cc(C)cc3cc2c1 | 20.1% (inactive)
69 | CCCNC(=O)Cn1c(-c2ccccc2)cc2ccccc21 | -52.8% (inactive)
70 | CCCCCCCCCCCCC(=O)N1CCOCC1 | 99.5% (active)
71 | NCCCCCCCCCCN | -11.9% (inactive)
72 | CCCN(CCC)C(=O)c1ccccc1C | 2.9% (inactive)
73 | O=C(c1ccccc1)C(Oc1ccccc1)c1ccccc1 (stereo not drawn) | 60% (inactive)
74 | Cc1nc2cccc3ccc4c5ccccc5cc1c4c32 | 49.3% (inactive)
75 | Cc1ccccc1NS(=O)(=O)N1CCCCC1 | -5.65% (inactive)
76 | CC(=O)OCCc1cc2ccccc2oc1=O | 9.25% (inactive)
77 | CC(=O)COC(=O)c1ccccc1 | 26.2% (inactive)
78 | O=C(O)c1cc([N+](=O)[O-])c(O)c2ccccc12 | 21.8% (inactive)
